Reference: ChEMBL document CHEMBL2218924, “A broad activity screen in support of a chemogenomic map for kinase signalling research and drug discovery” (Biochem J, 2013)

Assays:
[1] = molecular target: T1, Ephrin type-B receptor 1 (Homo sapiens) (UniProt P54762); conditions: at 10 µM
T1 sequence (whole entry): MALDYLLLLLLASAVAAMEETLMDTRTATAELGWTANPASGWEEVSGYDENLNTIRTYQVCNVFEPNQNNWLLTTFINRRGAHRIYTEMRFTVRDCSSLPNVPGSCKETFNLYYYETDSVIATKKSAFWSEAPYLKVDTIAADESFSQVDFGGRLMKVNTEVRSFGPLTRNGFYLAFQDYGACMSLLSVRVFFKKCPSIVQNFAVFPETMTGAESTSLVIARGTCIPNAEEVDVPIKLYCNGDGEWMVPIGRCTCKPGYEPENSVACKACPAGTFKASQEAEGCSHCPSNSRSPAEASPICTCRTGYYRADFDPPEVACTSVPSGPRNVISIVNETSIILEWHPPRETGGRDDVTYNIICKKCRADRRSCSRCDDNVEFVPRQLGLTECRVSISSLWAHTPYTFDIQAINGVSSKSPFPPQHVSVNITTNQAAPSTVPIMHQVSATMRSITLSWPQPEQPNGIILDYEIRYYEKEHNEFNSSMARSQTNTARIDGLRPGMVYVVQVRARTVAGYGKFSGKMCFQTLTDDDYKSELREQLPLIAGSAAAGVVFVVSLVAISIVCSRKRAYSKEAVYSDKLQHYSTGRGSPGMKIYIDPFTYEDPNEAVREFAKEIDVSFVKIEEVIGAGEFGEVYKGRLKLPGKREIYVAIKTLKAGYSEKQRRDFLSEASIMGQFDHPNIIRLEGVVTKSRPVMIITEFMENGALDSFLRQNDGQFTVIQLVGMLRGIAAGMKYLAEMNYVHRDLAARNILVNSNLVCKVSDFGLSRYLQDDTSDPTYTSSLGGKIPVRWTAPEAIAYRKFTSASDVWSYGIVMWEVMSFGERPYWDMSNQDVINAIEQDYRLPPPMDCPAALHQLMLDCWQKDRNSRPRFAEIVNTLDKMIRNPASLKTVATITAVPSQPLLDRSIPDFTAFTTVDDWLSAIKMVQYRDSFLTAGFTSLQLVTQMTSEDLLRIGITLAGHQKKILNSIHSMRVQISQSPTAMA

[2] = molecular target: T2, Ephrin type-B receptor 2 (Homo sapiens) (UniProt P29323); conditions: at 10 µM
T2 sequence (whole entry): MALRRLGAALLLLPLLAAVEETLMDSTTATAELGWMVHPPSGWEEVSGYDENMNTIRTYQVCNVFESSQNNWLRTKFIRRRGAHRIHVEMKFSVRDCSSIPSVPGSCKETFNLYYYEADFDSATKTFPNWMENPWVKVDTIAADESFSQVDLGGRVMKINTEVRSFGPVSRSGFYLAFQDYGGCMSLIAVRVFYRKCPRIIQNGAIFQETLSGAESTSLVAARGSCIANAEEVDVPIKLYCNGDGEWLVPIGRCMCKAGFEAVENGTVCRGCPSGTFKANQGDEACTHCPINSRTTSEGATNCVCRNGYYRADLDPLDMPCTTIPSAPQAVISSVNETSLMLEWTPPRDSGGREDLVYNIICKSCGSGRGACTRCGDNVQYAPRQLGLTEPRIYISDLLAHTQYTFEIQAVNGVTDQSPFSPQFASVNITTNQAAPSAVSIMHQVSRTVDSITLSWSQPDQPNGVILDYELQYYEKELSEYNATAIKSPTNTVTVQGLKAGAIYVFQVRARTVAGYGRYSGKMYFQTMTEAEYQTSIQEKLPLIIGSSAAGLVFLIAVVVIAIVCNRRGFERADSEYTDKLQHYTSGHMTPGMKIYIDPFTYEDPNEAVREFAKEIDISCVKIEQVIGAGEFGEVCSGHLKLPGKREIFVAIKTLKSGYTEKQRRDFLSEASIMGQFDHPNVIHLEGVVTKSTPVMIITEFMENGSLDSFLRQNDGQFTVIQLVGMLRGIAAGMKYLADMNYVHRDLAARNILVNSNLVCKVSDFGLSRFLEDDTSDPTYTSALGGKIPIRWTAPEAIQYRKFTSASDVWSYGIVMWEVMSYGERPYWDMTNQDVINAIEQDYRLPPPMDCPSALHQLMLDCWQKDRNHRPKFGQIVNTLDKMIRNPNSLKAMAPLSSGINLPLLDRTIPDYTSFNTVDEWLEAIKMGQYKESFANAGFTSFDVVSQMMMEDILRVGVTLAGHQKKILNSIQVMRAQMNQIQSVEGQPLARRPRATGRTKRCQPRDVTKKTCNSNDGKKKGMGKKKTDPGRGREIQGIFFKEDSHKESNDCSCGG

[3] = molecular target: T3, Ephrin type-B receptor 4 (Homo sapiens) (UniProt P54760); conditions: at 10 µM
T3 sequence (whole entry): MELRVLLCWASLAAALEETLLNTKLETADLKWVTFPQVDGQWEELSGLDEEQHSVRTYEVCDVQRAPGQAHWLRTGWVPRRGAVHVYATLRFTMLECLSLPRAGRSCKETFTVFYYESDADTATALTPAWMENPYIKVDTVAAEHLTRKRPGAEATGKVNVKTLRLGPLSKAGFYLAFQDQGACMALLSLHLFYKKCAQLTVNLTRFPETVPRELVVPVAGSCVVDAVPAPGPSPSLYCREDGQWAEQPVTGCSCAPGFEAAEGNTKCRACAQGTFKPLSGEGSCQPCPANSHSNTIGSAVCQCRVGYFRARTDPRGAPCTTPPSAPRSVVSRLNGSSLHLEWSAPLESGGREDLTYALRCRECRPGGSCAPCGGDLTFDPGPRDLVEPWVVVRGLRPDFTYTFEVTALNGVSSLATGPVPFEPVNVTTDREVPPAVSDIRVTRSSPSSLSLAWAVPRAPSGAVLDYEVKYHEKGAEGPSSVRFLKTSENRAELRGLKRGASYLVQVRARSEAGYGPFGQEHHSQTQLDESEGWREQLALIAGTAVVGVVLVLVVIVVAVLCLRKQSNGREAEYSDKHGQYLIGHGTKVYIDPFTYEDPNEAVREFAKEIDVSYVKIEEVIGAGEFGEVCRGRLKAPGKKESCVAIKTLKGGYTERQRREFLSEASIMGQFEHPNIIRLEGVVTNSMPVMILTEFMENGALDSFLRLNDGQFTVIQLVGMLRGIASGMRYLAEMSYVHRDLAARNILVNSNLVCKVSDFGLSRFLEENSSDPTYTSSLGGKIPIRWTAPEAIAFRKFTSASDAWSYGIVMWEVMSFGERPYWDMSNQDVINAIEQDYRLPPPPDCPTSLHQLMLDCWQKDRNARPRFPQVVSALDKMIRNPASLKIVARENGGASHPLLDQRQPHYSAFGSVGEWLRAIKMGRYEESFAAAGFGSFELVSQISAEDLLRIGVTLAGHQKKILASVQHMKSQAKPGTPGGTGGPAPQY

[4] = molecular target: Receptor tyrosine-protein kinase erbB-4 (Homo sapiens) (UniProt Q15303); conditions: at 10 µM
[5] = molecular target: Focal adhesion kinase 1 (Homo sapiens) (UniProt Q05397); conditions: at 1 µM
[6] = molecular target: Focal adhesion kinase 1 (Homo sapiens) (UniProt Q05397); conditions: at 10 µM
[7] = molecular target: Fibroblast growth factor receptor 1 (Homo sapiens) (UniProt P11362); conditions: at 1 µM
[8] = molecular target: Fibroblast growth factor receptor 1 (Homo sapiens) (UniProt P11362); conditions: at 10 µM
[9] = molecular target: Fibroblast growth factor receptor 2 (Homo sapiens) (UniProt P21802); conditions: at 10 µM
[10] = molecular target: T4, Ephrin type-B receptor 3 (Homo sapiens) (UniProt P54753); conditions: at 10 µM
T4 sequence (whole entry): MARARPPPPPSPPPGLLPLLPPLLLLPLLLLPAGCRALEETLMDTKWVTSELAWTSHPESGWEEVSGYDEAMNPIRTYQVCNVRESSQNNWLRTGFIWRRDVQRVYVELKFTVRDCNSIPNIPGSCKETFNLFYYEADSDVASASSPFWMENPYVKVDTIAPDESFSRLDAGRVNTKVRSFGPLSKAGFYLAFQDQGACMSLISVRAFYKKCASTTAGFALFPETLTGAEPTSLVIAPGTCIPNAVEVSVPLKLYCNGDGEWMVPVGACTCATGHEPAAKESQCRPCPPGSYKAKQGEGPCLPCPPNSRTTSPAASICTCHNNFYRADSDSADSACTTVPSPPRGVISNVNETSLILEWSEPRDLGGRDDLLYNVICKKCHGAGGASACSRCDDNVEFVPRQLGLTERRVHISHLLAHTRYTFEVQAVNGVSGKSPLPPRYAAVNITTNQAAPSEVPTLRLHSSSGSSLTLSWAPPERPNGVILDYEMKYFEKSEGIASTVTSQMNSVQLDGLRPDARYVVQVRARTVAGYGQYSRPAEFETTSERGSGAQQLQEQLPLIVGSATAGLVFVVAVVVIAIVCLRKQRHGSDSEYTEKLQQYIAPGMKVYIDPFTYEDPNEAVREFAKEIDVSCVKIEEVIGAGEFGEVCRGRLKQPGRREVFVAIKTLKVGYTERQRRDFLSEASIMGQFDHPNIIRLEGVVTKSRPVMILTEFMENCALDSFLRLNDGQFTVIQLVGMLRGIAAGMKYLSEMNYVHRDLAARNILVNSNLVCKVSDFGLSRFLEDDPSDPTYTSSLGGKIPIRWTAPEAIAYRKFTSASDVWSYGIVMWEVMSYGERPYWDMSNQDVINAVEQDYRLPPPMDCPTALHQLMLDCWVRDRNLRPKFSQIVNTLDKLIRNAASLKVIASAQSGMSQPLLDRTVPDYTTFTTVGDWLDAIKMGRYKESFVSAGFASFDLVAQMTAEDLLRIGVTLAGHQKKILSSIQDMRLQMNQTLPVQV

[11] = molecular target: Receptor tyrosine-protein kinase erbB-4 (Homo sapiens) (UniProt Q15303); conditions: at 1 µM
[12] = molecular target: Fibroblast growth factor receptor 3 (Homo sapiens) (UniProt P22607); conditions: at 10 µM
[13] = molecular target: T2, Ephrin type-B receptor 2 (Homo sapiens); conditions: at 1 µM
[14] = molecular target: T4, Ephrin type-B receptor 3 (Homo sapiens); conditions: at 1 µM
[15] = molecular target: T3, Ephrin type-B receptor 4 (Homo sapiens); conditions: at 1 µM
[16] = molecular target: Fibroblast growth factor receptor 2 (Homo sapiens) (UniProt P21802); conditions: at 1 µM
[17] = molecular target: Fibroblast growth factor receptor 3 (Homo sapiens) (UniProt P22607); conditions: at 1 µM
[18] = molecular target: Fibroblast growth factor receptor 4 (Homo sapiens) (UniProt P22455); conditions: at 1 µM
[19] = molecular target: Fibroblast growth factor receptor 4 (Homo sapiens) (UniProt P22455); conditions: at 10 µM
[20] = molecular target: Tyrosine-protein kinase Fer (Homo sapiens) (UniProt P16591); conditions: at 1 µM

Chain of Fibroblast growth factor receptor 1 (Homo sapiens) (P11362 22-822 limits assumed): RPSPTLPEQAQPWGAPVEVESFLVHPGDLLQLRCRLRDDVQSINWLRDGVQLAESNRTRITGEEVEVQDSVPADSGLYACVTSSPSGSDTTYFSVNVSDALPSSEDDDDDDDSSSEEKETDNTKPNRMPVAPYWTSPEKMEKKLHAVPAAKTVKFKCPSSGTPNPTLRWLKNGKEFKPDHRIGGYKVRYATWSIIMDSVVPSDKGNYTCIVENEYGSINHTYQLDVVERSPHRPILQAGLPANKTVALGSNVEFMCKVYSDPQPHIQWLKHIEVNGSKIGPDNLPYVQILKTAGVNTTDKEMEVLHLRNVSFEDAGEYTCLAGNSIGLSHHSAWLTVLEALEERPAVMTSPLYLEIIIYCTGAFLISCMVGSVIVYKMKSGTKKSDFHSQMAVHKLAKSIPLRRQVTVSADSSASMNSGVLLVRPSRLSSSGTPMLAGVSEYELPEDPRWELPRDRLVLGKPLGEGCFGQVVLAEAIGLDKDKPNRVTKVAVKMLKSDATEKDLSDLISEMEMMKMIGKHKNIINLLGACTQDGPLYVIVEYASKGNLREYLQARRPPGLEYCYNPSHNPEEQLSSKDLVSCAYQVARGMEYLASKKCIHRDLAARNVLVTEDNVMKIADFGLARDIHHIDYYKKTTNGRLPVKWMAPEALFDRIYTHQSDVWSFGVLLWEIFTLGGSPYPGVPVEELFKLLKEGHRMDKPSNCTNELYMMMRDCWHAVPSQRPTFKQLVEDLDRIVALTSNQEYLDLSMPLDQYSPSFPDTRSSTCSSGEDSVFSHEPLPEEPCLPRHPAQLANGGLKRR
Chain of Focal adhesion kinase 1 (Homo sapiens) (Q05397 2-1052 limits assumed): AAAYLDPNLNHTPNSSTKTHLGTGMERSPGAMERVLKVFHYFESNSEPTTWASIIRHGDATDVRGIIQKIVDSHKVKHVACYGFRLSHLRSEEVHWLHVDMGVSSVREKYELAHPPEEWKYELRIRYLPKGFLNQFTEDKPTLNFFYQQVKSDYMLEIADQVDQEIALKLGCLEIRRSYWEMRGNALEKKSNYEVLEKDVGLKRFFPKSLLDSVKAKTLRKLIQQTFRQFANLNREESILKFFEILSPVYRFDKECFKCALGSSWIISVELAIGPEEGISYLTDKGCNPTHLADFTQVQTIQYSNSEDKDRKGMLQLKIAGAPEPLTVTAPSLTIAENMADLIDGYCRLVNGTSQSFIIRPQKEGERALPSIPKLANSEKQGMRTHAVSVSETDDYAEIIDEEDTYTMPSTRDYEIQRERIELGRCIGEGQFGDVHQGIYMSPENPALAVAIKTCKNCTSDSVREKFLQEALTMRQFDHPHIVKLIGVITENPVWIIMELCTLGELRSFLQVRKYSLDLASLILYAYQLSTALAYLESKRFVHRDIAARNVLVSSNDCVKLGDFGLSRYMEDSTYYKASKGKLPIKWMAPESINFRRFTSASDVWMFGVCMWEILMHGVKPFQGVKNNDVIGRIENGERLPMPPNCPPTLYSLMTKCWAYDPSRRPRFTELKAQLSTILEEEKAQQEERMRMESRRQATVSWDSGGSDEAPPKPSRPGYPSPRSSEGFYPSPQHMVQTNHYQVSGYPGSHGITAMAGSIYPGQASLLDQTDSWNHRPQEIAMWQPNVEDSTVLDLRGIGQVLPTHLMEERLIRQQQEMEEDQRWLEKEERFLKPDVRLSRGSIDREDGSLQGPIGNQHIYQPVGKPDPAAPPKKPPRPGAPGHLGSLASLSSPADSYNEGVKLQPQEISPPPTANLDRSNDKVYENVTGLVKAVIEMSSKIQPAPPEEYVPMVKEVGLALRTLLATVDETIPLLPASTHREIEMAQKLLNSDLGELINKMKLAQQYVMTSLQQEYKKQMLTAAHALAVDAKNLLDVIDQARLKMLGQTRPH
Chain of Fibroblast growth factor receptor 4 (Homo sapiens) (P22455 22-802 limits assumed): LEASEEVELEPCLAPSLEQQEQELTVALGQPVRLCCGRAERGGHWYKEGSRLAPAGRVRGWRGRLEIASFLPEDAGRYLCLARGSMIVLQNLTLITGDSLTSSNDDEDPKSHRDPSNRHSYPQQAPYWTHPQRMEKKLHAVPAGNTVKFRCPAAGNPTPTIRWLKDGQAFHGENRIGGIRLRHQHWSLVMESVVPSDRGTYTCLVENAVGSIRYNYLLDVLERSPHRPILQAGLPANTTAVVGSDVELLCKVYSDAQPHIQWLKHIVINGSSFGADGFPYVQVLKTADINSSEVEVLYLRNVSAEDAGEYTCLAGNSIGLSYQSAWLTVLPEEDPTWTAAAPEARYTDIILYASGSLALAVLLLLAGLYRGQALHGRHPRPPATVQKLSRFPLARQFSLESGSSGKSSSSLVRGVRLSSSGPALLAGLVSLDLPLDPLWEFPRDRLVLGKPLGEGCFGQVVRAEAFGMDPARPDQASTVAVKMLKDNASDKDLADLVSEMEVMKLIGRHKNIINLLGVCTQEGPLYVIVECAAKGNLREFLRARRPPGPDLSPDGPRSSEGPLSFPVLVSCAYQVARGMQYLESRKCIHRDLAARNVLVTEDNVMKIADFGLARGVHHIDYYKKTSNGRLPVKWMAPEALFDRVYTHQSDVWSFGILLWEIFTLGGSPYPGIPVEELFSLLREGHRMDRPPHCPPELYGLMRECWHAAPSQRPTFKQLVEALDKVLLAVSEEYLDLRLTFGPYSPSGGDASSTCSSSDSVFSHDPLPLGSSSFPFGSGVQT
Chain of Receptor tyrosine-protein kinase erbB-4 (Homo sapiens) (Q15303 whole entry): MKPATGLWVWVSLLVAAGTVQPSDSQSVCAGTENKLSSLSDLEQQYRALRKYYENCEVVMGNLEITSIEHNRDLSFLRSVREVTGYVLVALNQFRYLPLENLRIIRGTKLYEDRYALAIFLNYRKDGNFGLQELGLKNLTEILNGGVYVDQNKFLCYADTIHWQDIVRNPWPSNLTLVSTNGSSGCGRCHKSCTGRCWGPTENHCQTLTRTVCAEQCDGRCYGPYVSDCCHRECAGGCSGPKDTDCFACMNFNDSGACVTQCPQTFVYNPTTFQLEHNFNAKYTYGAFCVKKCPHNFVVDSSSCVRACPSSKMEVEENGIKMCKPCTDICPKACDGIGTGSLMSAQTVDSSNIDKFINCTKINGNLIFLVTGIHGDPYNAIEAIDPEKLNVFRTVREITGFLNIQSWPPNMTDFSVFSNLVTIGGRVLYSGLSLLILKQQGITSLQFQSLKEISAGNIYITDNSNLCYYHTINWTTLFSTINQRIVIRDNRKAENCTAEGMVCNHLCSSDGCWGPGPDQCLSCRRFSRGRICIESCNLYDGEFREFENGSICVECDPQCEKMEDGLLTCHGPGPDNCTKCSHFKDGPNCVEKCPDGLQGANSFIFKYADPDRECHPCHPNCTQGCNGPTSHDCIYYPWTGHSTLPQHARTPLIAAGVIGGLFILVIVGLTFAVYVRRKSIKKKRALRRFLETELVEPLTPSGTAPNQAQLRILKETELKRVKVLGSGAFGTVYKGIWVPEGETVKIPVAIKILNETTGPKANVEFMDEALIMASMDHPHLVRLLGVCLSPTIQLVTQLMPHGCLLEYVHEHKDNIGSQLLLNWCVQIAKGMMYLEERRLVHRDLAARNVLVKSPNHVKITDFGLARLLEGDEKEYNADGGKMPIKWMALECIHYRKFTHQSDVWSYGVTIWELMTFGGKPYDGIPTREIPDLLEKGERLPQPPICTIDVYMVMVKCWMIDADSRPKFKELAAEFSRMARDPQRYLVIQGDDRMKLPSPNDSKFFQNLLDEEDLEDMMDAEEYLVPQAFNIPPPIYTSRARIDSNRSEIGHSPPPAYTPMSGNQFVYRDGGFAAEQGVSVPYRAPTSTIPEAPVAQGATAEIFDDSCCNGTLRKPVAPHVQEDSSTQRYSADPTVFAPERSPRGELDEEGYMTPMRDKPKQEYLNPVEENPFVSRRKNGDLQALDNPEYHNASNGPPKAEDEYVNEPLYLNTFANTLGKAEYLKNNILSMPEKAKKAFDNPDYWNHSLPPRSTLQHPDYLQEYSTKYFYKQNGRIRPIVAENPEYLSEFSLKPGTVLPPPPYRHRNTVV
Chain of Fibroblast growth factor receptor 2 (Homo sapiens) (P21802 22-821 limits assumed): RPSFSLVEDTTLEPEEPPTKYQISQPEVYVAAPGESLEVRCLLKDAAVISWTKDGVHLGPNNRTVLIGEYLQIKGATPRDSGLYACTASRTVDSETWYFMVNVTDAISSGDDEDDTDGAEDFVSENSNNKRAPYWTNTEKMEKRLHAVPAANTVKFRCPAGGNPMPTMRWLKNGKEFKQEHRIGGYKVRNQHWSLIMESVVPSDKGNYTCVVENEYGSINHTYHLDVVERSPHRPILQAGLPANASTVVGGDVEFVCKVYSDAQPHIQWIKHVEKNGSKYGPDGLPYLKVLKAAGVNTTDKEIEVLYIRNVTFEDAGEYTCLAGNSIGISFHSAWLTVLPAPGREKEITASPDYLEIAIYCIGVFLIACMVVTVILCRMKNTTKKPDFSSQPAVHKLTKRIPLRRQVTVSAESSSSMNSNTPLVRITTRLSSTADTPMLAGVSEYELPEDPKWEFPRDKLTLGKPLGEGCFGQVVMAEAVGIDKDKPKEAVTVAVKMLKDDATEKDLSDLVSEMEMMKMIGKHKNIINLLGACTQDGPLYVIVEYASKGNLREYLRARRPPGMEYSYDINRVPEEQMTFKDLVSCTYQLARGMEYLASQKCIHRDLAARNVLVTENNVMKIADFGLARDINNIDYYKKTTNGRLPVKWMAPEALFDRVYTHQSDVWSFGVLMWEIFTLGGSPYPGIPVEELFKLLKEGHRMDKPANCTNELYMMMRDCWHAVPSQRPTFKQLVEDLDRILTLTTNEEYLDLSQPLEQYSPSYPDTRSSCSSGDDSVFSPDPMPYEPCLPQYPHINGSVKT

Row | Structure (SMILES) | residual activity [1] [%] | residual activity [2] [%] | residual activity [3] [%] | residual activity [4] [%] | residual activity [5] [%] | residual activity [6] [%] | residual activity [7] [%] | residual activity [8] [%] | residual activity [9] [%] | residual activity [10] [%] | residual activity [11] [%] | residual activity [12] [%] | residual activity [13] [%] | residual activity [14] | residual activity [15] [%] | residual activity [16] [%] | residual activity [17] [%] | residual activity [18] [%] | residual activity [19] [%] | residual activity [20] [%]
1 | N#CCCc1ccc2c(c1)-c1[nH]c3ccc([N+](=O)[O-])cc3c1CC(=O)N2 | 74 | 67 | 77 | 76 | 50 | 22 | 47 | 17 | 48 | – | – | – | – | – | – | – | – | – | – | –
2 | Cc1cncc2cccc(S(=O)(=O)N3CCCN(C(=O)CN)C[C@H]3C)c12 | 31 | – | – | – | – | – | 76 | 20 | – | 128 | 89 | 93 | – | – | – | – | – | – | – | –
3 | COc1cc2ncnc(N3CCN(C(=O)Nc4ccc(Oc5ccccc5)cc4)CC3)c2cc1OC | 102 | – | 112 | 145 | 108 | 76 | 90 | 89 | 102 | 146 | 100 | 99 | 114 | 110% (inactive) | 98 | 105 | 115 | 120 | 105 | 104
4 | N#C/C(=C(\N)Sc1ccc(N)cc1)c1ccccc1C(F)(F)F | 95 | 110 | 92 | 104 | 99 | 95 | 112 | 83 | – | 109 | 96 | 93 | 108 | 105% (inactive) | 93 | 100 | 102 | 86 | 90 | 88
5 | CN(C)CCCn1cc(C2=C(c3c[nH]c4ccccc34)C(=O)NC2=O)c2ccccc21 | 59 | 113 | 118 | 86 | 133 | 37 | 50 | 3 | 33 | 110 | 113 | 29 | 119 | 108% (inactive) | 124 | 88 | – | 121 | 70 | 113
6 | O=C1NC(=O)/C(=C/c2ccc3c(c2)OC(F)(F)O3)S1 | 106 | 110 | 121 | 101 | 112 | 95 | 116 | 99 | 101 | 109 | 98 | 112 | 108 | 125% (inactive) | 118 | 92 | 111 | 116 | 94 | 107
7 | C[C@@H](N)[C@H]1CC[C@H](C(=O)Nc2ccncc2)CC1 | 99 | 92 | 102 | 113 | 104 | 96 | 95 | 98 | 82 | 110 | 109 | 93 | 90 | 111% (inactive) | 108 | 102 | – | 100 | 103 | 100
8 | N#Cc1cnc2cnc(NCc3cccnc3)cc2c1Nc1ccc(F)c(Cl)c1 | 89 | 100 | – | 128 | – | – | 21 | 12 | 30 | – | 132 | 18 | 99 | – | – | 48 | 38 | – | 92 | 83
